# PubChem BioAssay (EPA / NIEHS)
# Where “and” joins values, the source holds several entries; their conditions need not be identical. Equal values may be shown once. Results filed as inconclusive are left out. The source holds several records for some structures; these can differ, active in one and inactive in another. Calls of active or inactive are those of the source. The calls were made as follows: active = hit-call score of the fitted dose curve at least 0.9, where 1 is the maximum; inconclusive = response in the unintended direction; inactive = score below 0.9.
# How the values were obtained:
# [1] = target: mouse Cholecystokinin, CCK2 Receptor (CCKB), Cckbr (gene 12426) (UniProt P56481); test: NVS_GPCR_mCKKBCentral: NovaScreen (NVS) G Protein-Coupled Receptor Assay for mouse Cholecystokinin, CCK2 Receptor (CCKB) (AID 2283293)
# How it was run: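 Radioligand displacement binding on mouse forebrain membranes, 2 h exposure, filter-based scintillation counting. Primary screen in duplicate at 25 uM; actives (e.g. ≥30% inhibition) retested in concentration-response up to 50 uM; loss of binding signal relative to DMSO.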
# [2] = system: rat Adrenergic, Alpha 1B Receptor (Adra1B), gene 24173; test: NVS_GPCR_rAdra1B: NovaScreen (NVS) G Protein-Coupled Receptor Assay for rat Adrenergic, Alpha 1B Receptor (Adra1B) (AID 2283297)
# How it was run: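 Rat liver membranes, radioligand displacement with filter-based scintillation detection, 1 h incubation. Primary screen in duplicate at 25 uM; actives retested in concentration series; activity relative to DMSO.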
# [3] = target: rat Neurokinin-1 Receptor (NK1), Tacr1 (gene 24807) (UniProt P14600); test: NVS_GPCR_rNK1: NovaScreen (NVS) G Protein-Coupled Receptor Assay for rat Neurokinin-1 Receptor (NK1) (AID 2283309)
# How it was run: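 Rat submaxillary gland membranes; radioligand displacement read by filter-based scintillation counting after 1 h. Primary screen in duplicate at 25 uM; actives retested in concentration series; loss of binding fitted versus DMSO.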
# [4] = target: guinea pig Bradykinin Receptor B2 (BK2), BDKRB2 (gene 100135486) (UniProt O70526); test: NVS_GPCR_gBK2: NovaScreen (NVS) G Protein-Coupled Receptor Assay for guinea pig Bradykinin Receptor B2 (BK2) (AID 2283292)
# How it was run: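 Radioligand displacement on guinea pig ileum membranes for 1 h, read by filter-based scintillation counting; loss of signal relative to DMSO. Compounds were screened in duplicate at 25 uM, and those passing the threshold were retested in concentration-response up to 50 uM.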
# [5] = target: rat Adrenergic Receptor, Beta (Adrb), Non-selective Binding, Adrb1 (gene 24925) (UniProt P18090); test: NVS_GPCR_rAdrb_NonSelective: NovaScreen (NVS) G Protein-Coupled Receptor Assay for rat Adrenergic Receptor, Beta (Adrb), Non-selective Binding (AID 2283298)
# How it was run: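 Non-selective beta-adrenergic radioligand binding in rat cortical membranes, 1 h incubation, filter-based scintillation read-out. Primary screen 25 uM in duplicate; hits retested in concentration-response up to 50 uM, DMSO baseline.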
# [6] = target: rat Neurotensin Receptor (NTS), Ntsr1 (gene 366274) (UniProt P20789); test: NVS_GPCR_rNTS: NovaScreen (NVS) G Protein-Coupled Receptor Assay for rat Neurotensin Receptor (NTS) (AID 2283308)
# How it was run: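 Rat forebrain membranes; radioligand binding with competitive displacement, read by filter-based scintillation counting 1 h after dosing. Primary screen in duplicate at 25 uM; actives (e.g., 30% inhibition) rerun in concentration-response up to 50 uM, loss-of-signal versus DMSO.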
# [7] = target: human Opioid Receptor Mu (Opiate Mu), OPRM1 (gene 4988) (UniProt P35372); test: NVS_GPCR_hOpiate_mu: NovaScreen (NVS) G Protein-Coupled Receptor Assay for human Opioid Receptor Mu (Opiate Mu) (AID 2283290);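 also: hits lower bound tracer signal versus DMSO meaning displacement of the ligand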
# How it was run: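 Cell-free radioligand binding to membranes from CHO cells expressing the receptor; bound tracer measured by filter-based scintillation counting 2.5 hours after dosing. Loss of signal versus DMSO baseline reflects displacement; primary screen at 25 uM in duplicate, actives followed up in concentration series.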
# [8] = target: guinea pig Serotonin, 5-Hydroxytryptamine Receptor 4 (5HT4), HTR4 (gene 100135548) (UniProt O70528); test: NVS_GPCR_g5HT4: NovaScreen (NVS) G Protein-Coupled Receptor Assay for guinea pig Serotonin, 5-Hydroxytryptamine Receptor 4 (5HT4) (AID 2283294)
# How it was run: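 Guinea pig striatal membranes; radioligand competitive displacement, filtration and scintillation counting after 1 h. Primary screen in duplicate at 25 uM; actives then tested in concentration series; loss of binding signal fitted relative to DMSO.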
# [9] = target: rat Gamma-Aminobutyric Acid Type B Receptor (GABBR), Gabbr1 (gene 81657) (UniProt Q9Z0U4); test: NVS_GPCR_rGABBR: NovaScreen (NVS) G Protein-Coupled Receptor Assay for rat Gamma-Aminobutyric Acid Type B Receptor (GABBR) (AID 2283301)
# How it was run: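 Radioligand displacement on rat cortical membranes, 1 h, filter-based scintillation counting. Primary screen at 25 uM in duplicate; compounds passing threshold re-tested in concentration-response up to 50 uM; loss of binding fitted against DMSO.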
# [10] = target: rat Somatostatin Receptor (SST), Sstr1 (gene 25033) (UniProt P28646); test: NVS_GPCR_rSST: NovaScreen (NVS) G Protein-Coupled Receptor Assay for rat Somatostatin Receptor (SST) (AID 2283314)
# How it was run: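 Rat forebrain membranes; radioligand displacement read by filter-based scintillation counting 1 h after dosing. Primary screen in duplicate at 25 uM. Actives (e.g., 30% inhibition) were rerun as concentration-response to 50 uM max and fitted against DMSO.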
# [11] = target: human Neonicotinoid receptor (NNR), CHRNA2 (gene 1135) (UniProt Q15822); test: NVS_LGIC_hNNR_NBungSens: NovaScreen (NVS) Ligand-Gated Ion Channel Assay for human Neonicotinoid receptor (NNR) (AID 2283313)
# How it was run: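 Radioligand displacement on human neuroblastoma membranes, 2 h, filter-based scintillation counting. Primary screen in duplicate at 25 uM; chemicals passing threshold (e.g. 30% inhibition) run singleton concentration-response to 50 uM; loss of binding fitted versus DMSO.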
# [12] = target: rat Opioid Receptor, Non-selective Sodium (Na+) Binding, Oprm1 (gene 25601) (UniProt P33535); test: NVS_GPCR_rOpiate_NonSelectiveNa: NovaScreen (NVS) G Protein-Coupled Receptor Assay for rat Opioid Receptor, Non-selective Sodium (Na+) Binding (AID 2283311)
# How it was run: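 Rat forebrain membranes, radioligand displacement with filter scintillation counting, 1.5 h incubation. Screened in duplicate at 25 µM; hits then run in concentration-response up to 50 µM; loss of binding fitted versus DMSO.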
# [13] = system: guinea pig Atrionatriuretic Peptide Receptor A (ANPA), gene 100135578; test: NVS_GPCR_gANPA: NovaScreen (NVS) G Protein-Coupled Receptor Assay for guinea pig Atrionatriuretic Peptide Receptor A (ANPA) (AID 2283291)
# How it was run: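 Radioligand binding to guinea pig cerebellar membranes was measured after 1 h by filter-based scintillation counting. Chemicals were tested in duplicate at 25 uM, with hits run in concentration-response to a maximum of 50 uM. Binding loss was fitted against DMSO.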
# [14] = target: rat Adrenergic, Alpha 1A Receptor (Adra1A), Adra1a (gene 29412) (UniProt P43140); test: NVS_GPCR_rAdra1A: NovaScreen (NVS) G Protein-Coupled Receptor Assay for rat Adrenergic, Alpha 1A Receptor (Adra1A) (AID 2283296)
# How it was run: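 Rat cortical membranes pretreated with chlorethyl clonidine; competitive radioligand displacement, 1 h. Filter-based scintillation counting. Primary screen in duplicate at 25 uM, actives followed in concentration series.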
# [15] = target: rat Corticotropin Releasing Factor Receptor (CRF), Crhr1 (gene 58959) (UniProt P35353); test: NVS_GPCR_rCRF: NovaScreen (NVS) G Protein-Coupled Receptor Assay for rat Corticotropin Releasing Factor Receptor (CRF) (AID 2283300)
# How it was run: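 Rat cortical membranes used as receptor source in a radioligand competitive displacement binding assay; scintillation read 2 h after dosing. Primary screen run in duplicate at 25 uM; loss of signal versus DMSO baseline indicates binding.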
# [16] = target: rat Histamine Receptor (H3), Hrh3 (gene 85268) (UniProt Q9QYN8); test: NVS_GPCR_rH3: NovaScreen (NVS) G Protein-Coupled Receptor Assay for rat Histamine Receptor (H3) (AID 2283303)
# How it was run: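 Rat forebrain membranes incubated 1 h with compound; radioligand displacement measured by filter-based scintillation counting. Single-concentration duplicates at 25 µM, then concentration-response up to 50 µM, relative to DMSO.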
# Adra2b (gene 24174) = Adra2b (gene 24174) (UniProt P19328); test: NVS_GPCR_rmAdra2B: NovaScreen (NVS) G Protein-Coupled Receptor Assay for hybird cells Adrenergic, Alpha 2B Receptor (Adra2B) (AID 2283306)
# How it was run: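 Radioligand filter-binding assay on membrane proteins from neuroglioma/blastoma hybrid cells (rodent), 1 h after dosing; scintillation counting, loss of signal vs DMSO. Primary screen in duplicate at 25 uM, actives then run in concentration series.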
# [17] = target: Metabotropic glutamate receptor 1 (Rattus norvegicus) (UniProt P23385); test: NVS_GPCR_rmMGluR1: NovaScreen (NVS) G Protein-Coupled Receptor Assay for rat Glutamate Metabotropic Receptor 1 (MGluR1) (AID 2283305)
# How it was run: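 Rat cerebellum membrane preparation, radioligand displacement binding read by filter-based scintillation counting 1 hour after dosing. Initial duplicate single-point screen at 25 uM, then concentration-response up to 50 uM; loss of signal versus DMSO baseline scored.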
# [18] = target: rat Adrenergic Receptor, Alpha 2 (Adra2), Non-selective Binding, Adra2a (gene 25083) (UniProt P22909); test: NVS_GPCR_rAdra2_NonSelective: NovaScreen (NVS) G Protein-Coupled Receptor Assay for rat Adrenergic Receptor, Alpha 2 (Adra2), Non-selective Binding (AID 2283299)
# How it was run: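 Rat cortical membranes, radioligand competitive displacement read by filter-based scintillation counting 1.25 hours after dosing. Primary screen in duplicate at 25 uM; actives followed up in concentration series.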
# [19] = target: rat Serotonin, 5-Hydroxytryptamine Receptor (5HT), Non-Selective Binding, Htr1a (gene 24473) (UniProt P19327); test: NVS_GPCR_r5HT_NonSelective: NovaScreen (NVS) G Protein-Coupled Receptor Assay for rat Serotonin, 5-Hydroxytryptamine Receptor (5HT), Non-Selective Binding (AID 2283295)
# How it was run: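 Radioligand displacement on rat cortical membranes, 1 h incubation, filter-based scintillation counting. Primary duplicates at 25 uM, actives retested in concentration series; loss of signal fitted against DMSO as baseline.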
# Chain of mouse Cholecystokinin, CCK2 Receptor (CCKB), Cckbr (gene 12426) (P56481 whole entry, looked up): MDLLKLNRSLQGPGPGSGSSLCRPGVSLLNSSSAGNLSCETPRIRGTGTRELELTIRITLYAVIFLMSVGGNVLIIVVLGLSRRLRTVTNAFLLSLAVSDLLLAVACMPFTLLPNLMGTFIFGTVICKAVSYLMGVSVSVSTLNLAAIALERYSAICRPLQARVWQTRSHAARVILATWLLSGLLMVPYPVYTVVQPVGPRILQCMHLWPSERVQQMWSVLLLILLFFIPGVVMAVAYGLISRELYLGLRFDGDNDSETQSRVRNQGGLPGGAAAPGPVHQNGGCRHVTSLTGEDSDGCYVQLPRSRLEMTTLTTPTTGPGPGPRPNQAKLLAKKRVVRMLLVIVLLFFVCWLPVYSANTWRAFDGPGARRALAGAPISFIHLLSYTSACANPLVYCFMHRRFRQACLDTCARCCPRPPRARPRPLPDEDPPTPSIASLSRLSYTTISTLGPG
# Chain of guinea pig Bradykinin Receptor B2 (BK2), BDKRB2 (gene 100135486) (O70526 whole entry, looked up): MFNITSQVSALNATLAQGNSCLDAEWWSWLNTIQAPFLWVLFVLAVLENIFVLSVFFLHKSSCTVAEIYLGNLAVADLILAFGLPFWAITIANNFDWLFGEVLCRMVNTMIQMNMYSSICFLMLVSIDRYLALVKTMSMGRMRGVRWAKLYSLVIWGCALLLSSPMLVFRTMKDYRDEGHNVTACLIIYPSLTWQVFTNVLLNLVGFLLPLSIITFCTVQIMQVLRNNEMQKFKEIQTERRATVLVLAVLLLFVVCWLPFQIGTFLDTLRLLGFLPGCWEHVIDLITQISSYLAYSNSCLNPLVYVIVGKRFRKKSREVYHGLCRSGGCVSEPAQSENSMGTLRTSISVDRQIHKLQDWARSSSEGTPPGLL
# Chain of rat Somatostatin Receptor (SST), Sstr1 (gene 25033) (P28646 whole entry, looked up): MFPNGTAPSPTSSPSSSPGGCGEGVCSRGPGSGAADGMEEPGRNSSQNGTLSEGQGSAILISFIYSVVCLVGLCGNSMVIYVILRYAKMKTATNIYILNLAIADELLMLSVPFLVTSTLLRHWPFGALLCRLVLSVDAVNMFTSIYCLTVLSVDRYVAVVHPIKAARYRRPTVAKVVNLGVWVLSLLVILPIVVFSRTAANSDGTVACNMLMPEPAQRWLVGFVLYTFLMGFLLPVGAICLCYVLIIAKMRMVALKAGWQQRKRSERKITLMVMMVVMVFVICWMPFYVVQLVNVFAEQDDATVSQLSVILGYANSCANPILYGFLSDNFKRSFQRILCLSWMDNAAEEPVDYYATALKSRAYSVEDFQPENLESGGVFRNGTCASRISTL
# Chain of Metabotropic glutamate receptor 1 (Rattus norvegicus) (P23385 whole entry, looked up): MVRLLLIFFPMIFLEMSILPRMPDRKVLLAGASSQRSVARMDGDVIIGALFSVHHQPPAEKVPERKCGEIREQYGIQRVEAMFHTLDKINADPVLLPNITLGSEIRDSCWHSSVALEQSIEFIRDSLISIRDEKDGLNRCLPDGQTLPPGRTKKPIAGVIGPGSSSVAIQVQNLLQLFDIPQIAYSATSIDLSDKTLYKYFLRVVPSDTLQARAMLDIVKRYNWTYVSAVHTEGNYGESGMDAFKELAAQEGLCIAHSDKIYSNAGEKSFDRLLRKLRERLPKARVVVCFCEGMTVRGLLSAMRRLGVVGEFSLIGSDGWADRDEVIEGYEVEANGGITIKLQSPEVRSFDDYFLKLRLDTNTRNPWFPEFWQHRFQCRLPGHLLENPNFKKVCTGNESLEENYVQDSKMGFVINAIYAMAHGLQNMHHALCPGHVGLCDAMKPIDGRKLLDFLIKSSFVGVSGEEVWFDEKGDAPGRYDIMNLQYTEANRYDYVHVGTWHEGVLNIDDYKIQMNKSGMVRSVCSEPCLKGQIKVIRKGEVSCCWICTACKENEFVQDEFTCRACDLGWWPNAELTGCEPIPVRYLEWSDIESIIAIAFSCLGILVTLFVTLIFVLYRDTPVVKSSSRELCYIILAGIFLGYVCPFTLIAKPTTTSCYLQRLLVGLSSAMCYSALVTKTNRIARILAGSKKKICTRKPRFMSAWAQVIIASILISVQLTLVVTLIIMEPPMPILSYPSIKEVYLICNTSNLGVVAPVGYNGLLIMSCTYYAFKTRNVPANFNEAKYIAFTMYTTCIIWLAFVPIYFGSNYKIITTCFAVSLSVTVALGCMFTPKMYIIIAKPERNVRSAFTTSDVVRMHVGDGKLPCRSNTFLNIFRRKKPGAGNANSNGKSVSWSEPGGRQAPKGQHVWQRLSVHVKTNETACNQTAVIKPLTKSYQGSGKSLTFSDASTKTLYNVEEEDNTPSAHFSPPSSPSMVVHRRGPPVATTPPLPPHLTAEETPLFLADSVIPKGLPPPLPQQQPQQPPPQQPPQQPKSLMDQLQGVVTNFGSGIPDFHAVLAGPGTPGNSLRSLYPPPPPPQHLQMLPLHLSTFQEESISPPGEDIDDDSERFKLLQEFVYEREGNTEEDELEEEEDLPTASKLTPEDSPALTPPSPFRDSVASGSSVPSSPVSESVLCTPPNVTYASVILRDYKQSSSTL
# Chain of guinea pig Serotonin, 5-Hydroxytryptamine Receptor 4 (5HT4), HTR4 (gene 100135548) (O70528 whole entry, looked up): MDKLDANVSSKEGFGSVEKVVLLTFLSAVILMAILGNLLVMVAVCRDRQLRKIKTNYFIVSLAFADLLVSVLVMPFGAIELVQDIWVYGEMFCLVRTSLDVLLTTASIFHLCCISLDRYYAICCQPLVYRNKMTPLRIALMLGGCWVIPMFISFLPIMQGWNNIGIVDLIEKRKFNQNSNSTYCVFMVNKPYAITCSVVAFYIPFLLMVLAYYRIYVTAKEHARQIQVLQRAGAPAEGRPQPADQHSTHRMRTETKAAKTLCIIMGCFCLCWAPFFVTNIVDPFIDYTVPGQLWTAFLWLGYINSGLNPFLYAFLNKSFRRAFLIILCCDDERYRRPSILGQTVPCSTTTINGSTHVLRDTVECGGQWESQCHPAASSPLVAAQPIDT
# Chain of human Opioid Receptor Mu (Opiate Mu), OPRM1 (gene 4988) (P35372 whole entry, looked up): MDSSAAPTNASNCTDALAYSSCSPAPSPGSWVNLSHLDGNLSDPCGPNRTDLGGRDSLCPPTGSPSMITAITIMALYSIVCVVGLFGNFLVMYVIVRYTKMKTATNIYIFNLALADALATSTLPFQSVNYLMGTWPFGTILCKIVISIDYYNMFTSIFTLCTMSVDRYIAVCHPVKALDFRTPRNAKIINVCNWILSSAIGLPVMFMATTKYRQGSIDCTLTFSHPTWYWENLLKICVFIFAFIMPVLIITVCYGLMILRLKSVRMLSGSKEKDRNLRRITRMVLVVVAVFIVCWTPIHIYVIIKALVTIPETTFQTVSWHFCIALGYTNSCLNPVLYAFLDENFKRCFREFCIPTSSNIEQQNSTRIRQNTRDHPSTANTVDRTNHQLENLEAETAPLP
# Chain of rat Neurokinin-1 Receptor (NK1), Tacr1 (gene 24807) (P14600 whole entry, looked up): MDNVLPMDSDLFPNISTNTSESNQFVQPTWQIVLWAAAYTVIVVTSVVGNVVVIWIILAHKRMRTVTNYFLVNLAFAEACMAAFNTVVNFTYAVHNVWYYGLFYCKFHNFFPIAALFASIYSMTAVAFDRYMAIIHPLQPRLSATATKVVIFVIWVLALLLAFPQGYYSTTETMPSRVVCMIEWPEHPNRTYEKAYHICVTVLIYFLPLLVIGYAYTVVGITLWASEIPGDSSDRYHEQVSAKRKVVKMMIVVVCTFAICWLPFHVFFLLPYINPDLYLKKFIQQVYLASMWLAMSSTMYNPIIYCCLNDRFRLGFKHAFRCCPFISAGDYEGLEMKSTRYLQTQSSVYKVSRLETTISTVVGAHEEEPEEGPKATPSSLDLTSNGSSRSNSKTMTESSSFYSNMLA
# Chain of rat Opioid Receptor, Non-selective Sodium (Na+) Binding, Oprm1 (gene 25601) (P33535 whole entry, looked up): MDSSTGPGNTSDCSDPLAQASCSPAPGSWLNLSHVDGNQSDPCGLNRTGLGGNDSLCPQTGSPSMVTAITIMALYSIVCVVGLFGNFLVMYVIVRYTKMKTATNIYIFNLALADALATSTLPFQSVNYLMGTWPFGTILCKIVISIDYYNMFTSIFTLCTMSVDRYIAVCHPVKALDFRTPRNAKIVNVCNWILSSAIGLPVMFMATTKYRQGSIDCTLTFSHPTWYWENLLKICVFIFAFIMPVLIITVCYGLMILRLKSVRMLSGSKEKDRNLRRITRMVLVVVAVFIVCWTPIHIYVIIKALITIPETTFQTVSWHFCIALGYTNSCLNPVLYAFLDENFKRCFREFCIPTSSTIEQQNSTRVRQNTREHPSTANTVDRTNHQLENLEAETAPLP
# Chain of rat Corticotropin Releasing Factor Receptor (CRF), Crhr1 (gene 58959) (P35353 whole entry, looked up): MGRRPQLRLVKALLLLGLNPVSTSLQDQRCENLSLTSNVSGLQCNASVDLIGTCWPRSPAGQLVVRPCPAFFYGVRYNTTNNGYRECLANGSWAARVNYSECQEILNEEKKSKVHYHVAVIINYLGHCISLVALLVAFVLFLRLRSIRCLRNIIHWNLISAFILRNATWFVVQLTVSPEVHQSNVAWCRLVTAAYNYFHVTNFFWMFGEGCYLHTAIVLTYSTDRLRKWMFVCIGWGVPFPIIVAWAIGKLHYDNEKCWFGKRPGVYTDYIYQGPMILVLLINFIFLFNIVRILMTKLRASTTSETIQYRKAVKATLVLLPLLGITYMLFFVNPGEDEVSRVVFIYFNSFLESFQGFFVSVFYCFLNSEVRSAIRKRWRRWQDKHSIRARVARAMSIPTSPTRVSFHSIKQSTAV
# Chain of Adra2b (gene 24174) (P19328 whole entry, looked up): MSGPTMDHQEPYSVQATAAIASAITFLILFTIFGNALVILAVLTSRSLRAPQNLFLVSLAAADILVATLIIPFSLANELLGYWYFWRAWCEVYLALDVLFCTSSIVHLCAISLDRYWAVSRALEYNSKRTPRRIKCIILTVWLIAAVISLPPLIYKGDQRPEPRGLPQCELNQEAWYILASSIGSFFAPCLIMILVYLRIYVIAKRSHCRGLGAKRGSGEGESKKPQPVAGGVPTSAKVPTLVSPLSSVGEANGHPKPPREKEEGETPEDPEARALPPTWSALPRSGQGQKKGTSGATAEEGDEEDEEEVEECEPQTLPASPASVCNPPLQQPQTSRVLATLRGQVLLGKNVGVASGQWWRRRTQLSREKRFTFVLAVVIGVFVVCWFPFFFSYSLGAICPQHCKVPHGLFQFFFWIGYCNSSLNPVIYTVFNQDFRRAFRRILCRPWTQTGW
compound,measurement,setting,value
CC(C)(C)C(O)C(Oc1ccc(Cl)cc1)n1cncn1 (stereo unspecified),outcome,[1],inactive
same,outcome,[2],inactive
same,AC50,[3],38.2 µM (active)
same,outcome,[3],inactive
C#CCN1C(=O)COc2cc(F)c(N3C(=O)C4=C(CCCC4)C3=O)cc21,outcome,[4],inactive
same,outcome,[5],inactive
CNC(=O)/C=C(\C)OP(=O)(OC)OC,outcome,[6],inactive
O=C1c2ccccc2C(=O)N1SC(Cl)(Cl)Cl,AC50,[7],6.04 µM (active)
CC(C)(C)C(O)/C(=C\c1ccc(Cl)cc1Cl)n1cncn1 (stereo unspecified),outcome,[7],inactive
Oc1ccc(Cl)cc1Cc1ccccc1,AC50,[7],16.5 µM (active) [middle of 6 runs]
same,outcome,[7],inactive
same,AC50,[1],19.8 µM (active) [middle of 4 runs]
same,AC50,[8],17.2 µM (active) [middle of 6 runs]
same,outcome,[5],inactive
same,outcome,[9],inactive
same,outcome,[3],inactive
same,AC50,[10],25.2 µM (active)
Oc1cc(Cl)ccc1Oc1ccc(Cl)cc1Cl,AC50,[7],19.9 µM (active) and 7.86 µM (active) and 15.6 µM (active)
same,outcome,[7],inactive
same,AC50,[10],18.7 µM (active)
CCC(C)(C)C(=O)OC1=C(c2ccc(Cl)cc2Cl)C(=O)OC12CCCCC2,outcome,[4],inactive
same,outcome,[1],inactive
same,outcome,[11],inactive
CCOCN(C(=O)CCl)c1c(C)cccc1CC,outcome,[12],inactive
O=S(=O)(O)C(F)(F)C(F)(F)C(F)(F)C(F)(F)C(F)(F)C(F)(F)C(F)(F)C(F)(F)F,outcome,[13],inactive
same,outcome,[2],inactive
same,outcome,[10],inactive
O=C(Nc1ccccc1)Nc1cnns1,AC50,[8],6.99 µM (active)
same,outcome,[14],inactive
same,outcome,[15],inactive
same,outcome,[16],inactive
same,outcome,Adra2b (gene 24174),inactive
same,outcome,[3],inactive
same,outcome,[12],inactive
O=[N+]([O-])c1c(Cl)c(Cl)c(Cl)c(Cl)c1Cl,outcome,[15],inactive
N#Cc1c(Cl)c(Cl)c(Cl)c(C#N)c1Cl,outcome,[8],inactive
same,outcome,[17],inactive
O=[N+]([O-])/N=C1\NCCN1Cc1ccc(Cl)nc1,AC50,[11],8.29 µM (active)
COC(=O)c1ccccc1S(=O)(=O)NC(=O)N(C)c1nc(C)nc(OC)n1,outcome,[4],inactive
CCc1ccc(C(=O)NN(C(=O)c2cc(C)cc(C)c2)C(C)(C)C)cc1,outcome,[1],inactive
CC(C)N(C(=O)COc1nnc(C(F)(F)F)s1)c1ccc(F)cc1,outcome,[17],inactive
CCCN(CCOc1c(Cl)cc(Cl)cc1Cl)C(=O)n1ccnc1,AC50,[7],10.5 µM (active)
same,AC50,[1],6.71 µM (active)
same,AC50,[18],1.85 µM (active)
same,AC50,Adra2b (gene 24174),3.65 µM (active)
same,outcome,[3],inactive
CC[C@H](C)[C@H]1O[C@]2(C=C[C@@H]1C)C[C@@H]1C[C@@H](C/C=C(\C)[C@@H](O[C@H]3C[C@H](OC)[C@@H](O[C@H]4C[C@H](OC)[C@@H](O)[C@H](C)O4)[C@H](C)O3)[C@@H](C)/C=C/C=C3\CO[C@@H]4[C@H](O)C(C)=C[C@@H](C(=O)O1)[C@]34O)O2 (tested in a mixture with another compound),AC50,[7],9.27 µM (active)
same,AC50,[1],12.4 µM (active)
same,AC50,[19],16.4 µM (active)
same,AC50,[17],9.49 µM (active)
same,outcome,[10],inactive
